PI4K2A block = inhibitors of human PI4K2A; purified PI4K2A, ADP-Glo luminescence, 1 h; active compounds read low; activity change, negative = inhibition, % at 76.9 µM; 420,000 tested, 0.13% active; AID 1346378; in the data active means activity change below about -50%; inconclusive means mostly about -30% to -49%;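 further: -100% = wells without enzyme as full effect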
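PI4K2A activity was measured by ADP-Glo luminescence: enzyme (4 ug/mL stock) and phosphatidylinositol (1.2 mM stock) in Tris pH 7.5/MgCl2/EGTA/Triton X-100 buffer were reacted with ATP (300 microM stock) for one hour at ambient temperature.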
RGS4 inh = blocks human RGS4-accelerated GTP hydrolysis; P49798; Transcreener GDP fluorescence polarization, RGS4-accelerated GTP hydrolysis; Potency, µM (series often up to 114 µM), for the others: top-dose activity change, negative = inhibition, actives largely listed as inhibitors; 390,000 tested, 0.039% active; AID 504845; active means well fitted inhibition curve with a large enough effect; inconclusive means small, poorly fitted or top-dose-only effect; inactive means no such curve, though single readings can be large or run the other way; further: potency means the concentration at half of the fitted maximal effect; on the % scale 0 is the no-effect control and ±100 the full control effect; nearly all actives have a fitted effect of over 75% in size
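MLSMR compounds (23 nl, pin-transferred) preincubated 10 min at room temperature with a 500nM (2x) first reagent, then RGS4 at 900nM (2x) plus Transcreener GDP mix added; fluorescence polarization (620/688 nm) read before and after 90 min at 30 °C.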
DRD3 agonist = agonists of human D3 dopamine receptor; D3R DiscoveRx beta-arrestin cells, luminescence, 90 min; 410,000 tested, 0.58% active; AID 652048; max activation, %; P35462; in the data active means max activation above about 30%; further: 0% is about no effect
Target sequence (P35462 whole entry, looked up): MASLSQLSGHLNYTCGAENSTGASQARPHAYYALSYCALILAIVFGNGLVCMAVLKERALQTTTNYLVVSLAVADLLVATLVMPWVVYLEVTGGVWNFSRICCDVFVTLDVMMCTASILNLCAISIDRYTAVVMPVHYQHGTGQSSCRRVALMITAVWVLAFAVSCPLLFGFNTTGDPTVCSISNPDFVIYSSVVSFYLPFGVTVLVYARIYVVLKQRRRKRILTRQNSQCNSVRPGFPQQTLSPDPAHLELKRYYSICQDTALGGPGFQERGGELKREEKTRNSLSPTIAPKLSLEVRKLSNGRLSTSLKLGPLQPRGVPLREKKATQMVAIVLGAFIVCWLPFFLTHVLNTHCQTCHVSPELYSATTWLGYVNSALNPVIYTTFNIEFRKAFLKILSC
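Agonist-mode cell screen: cells plated at 1500/well and incubated overnight at 37 °C, then exposed to library compounds for 90 min at 37 °C. Detection reagent was added for 30–60 min at room temperature, and luminescence was read.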
DRD3 antagonist = D3 dopamine receptor (human) antagonism. 360,000 tested, 2.5% active. P35462. D3R cells, DiscoveRx beta-arrestin luminescence, antagonist mode; active compounds read low. AID 652054. max response, negative = inhibition, %; in the data active means max response below about -50%; inconclusive means no clear call, values can overlap the other calls; further: on the % scale 0 is the no-effect control and ±100 the full control effect
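Cells plated overnight at 1500 cells/well, then exposed to library compounds with dopamine controls for 90 minutes at 37 degrees C. DiscoveRx reagent added for 30–60 minutes at room temperature; luminescence read, quantitative HTS format.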
pAkt inh = inhibitors of Akt phosphorylation; Neuro2A IGF-stimulated pAkt S473 HTRF, 20 min; active compounds read low; activity change, % for hits at 50 µM; 360,000 tested, 0.32% active; in the data active means activity change below about -80%; inconclusive means mostly about -51% to -80%; further: on the % scale 0 is the no-effect control and ±100 the full control effect
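Neuro2A cells (4,500/well, DMEM with 0.5% FBS) were treated with compound at a single 50 µM final concentration, stimulated with 6 nM IGF for 20 min at 37 °C, and lysed. Phospho-Akt Ser473 was read by HTRF as 665/615 ratio ×10^4.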
LDHA inh = LDHA (human) enzyme inhibition | P00338 | purified LDHA, NADH/diaphorase-resazurin fluorescence; active compounds read low | activity change, % (values are at about 110 or 230 µM) | 480,000 tested, 0.15% active | AID 1347041; in the data active means activity change below about -30%; inconclusive means mostly about -25% to -30%;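 further: plate controls were DMSO wells for no effect and wells without enzyme for full effect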
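LDH5 2 nM; NADH 0.06 mM, pyruvate 0.2 mM; 200 mM Tris pH 7.4, EDTA, Tween-20; 5 min RT. Detection: diaphorase 0.133 mg/mL + resazurin 37 µM, fluorescence ex540/em590 at 0 and 20 min; normalized to enzyme-free and DMSO wells.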
The depositor's hits bear a star; i = inactive; ? = inconclusive; · = not tested or not shown. Hits are enriched below; roughly 2.8% of the tested compounds scored in any of these assays.

SMILES	PI4K2A block	RGS4 inh	DRD3 agonist	DRD3 antagonist	pAkt inh	LDHA inh
CC1C(=O)CC(c2ccccc2)N(C)C1c1ccccc1 (configuration not stated)	2	3%	-23	-79*	i	1
COC(=O)Nc1nc(-c2ccccc2)c(C(=O)c2ccc(Cl)cc2)s1	-6	-1%	-10	?	-86%*	-8
CN1CCN(c2ccc([N+](=O)[O-])c(-n3nc(-c4ccccc4)c4ccccc4c3=O)c2)CC1	0	-7%	2	-53*	i	-6
Clc1ccc(OCCCNCc2ccccc2)c2ccccc12	1	-1%	-22	-29	i	-2
C=CC[C@H](CC(=O)N(CCO)Cc1ccccc1)C(=O)N[C@@H](C)COC(=O)[C@H](CC=C)CC(=O)OC(C)(C)C	-2	-5%	43*	17	i	0
COc1cccc(-c2ccc(C#N)c(SCC(=O)Nc3ccc(C(C)=O)cc3)n2)c1	·	·	·	·	·	2
COc1ccc(-c2ccc(OC)c([C@H]3[C@H]4C=CC[C@@H](C)[C@@H]4C(=O)N3Cc3ccccc3)c2)cc1C	3	10%	-32	0	i	0
CCCn1c(C)cc(-c2csc(N)n2)c1C	-26	-30%	-1	5	i	0
CC(=O)c1cccc(NC(=O)/C=C/c2ccc([N+](=O)[O-])s2)c1	-1	-17%	-17	-69*	i	-16
Nc1ccccc1Sc1ccccc1[N+](=O)[O-]	2	-14%	-5	0	i	1
COc1cc([N+](=O)[O-])ccc1NC(=O)CN(C)C	-2	0%	2	-14	i	0
COc1cc(/C=C2\SC(=S)N(NC(=O)c3ccc(O)c(OC)c3)C2=O)ccc1O	-18	-28%	-16	-75*	i	-9
O=C(Cn1cccc1C(=O)c1ccccc1)NCCCN1CCOCC1	-6	8%	4	15	i	-4
COc1ccccc1/C=C/CN1CCOCC1	5	0%	-23	-25	i	-23
N#Cc1c2ccc(O)cc2n2ccccc12	9	-32%	43*	66	i	17
CCOC(=O)c1c(NC(=O)C2=C(C)NC(=S)NC2c2ccc(C)cc2)sc(C)c1C (configuration not stated)	3	-29%	-13	-53*	i	-6
CC(=O)c1ccc(OC2(C)CCN(Cc3ccccc3OC(F)F)C2)cc1 (configuration not stated)	6	·	-14	?	i	-9
Cc1ccc(S(=O)(=O)/C(C#N)=C\c2ccc(OCCC(C)C)cc2)cc1	·	·	·	·	·	4
Cn1c(CNC(=O)c2ccccc2F)nnc1SCc1ccc(Cl)cc1	1	-13%	-2	21	i	4
Cc1ccc2nc(-c3ccc(NC(=O)COc4ccc(Cl)c(C)c4)cc3)sc2c1	-11	3%	61*	·	·	-14
CCOc1ccccc1N(CC(=O)OC)S(C)(=O)=O	1	-4%	5	-107*	i	-1
O=C(Oc1c(CN2CCOCC2)cc(Cl)c2cccnc12)c1ccc(F)cc1	-5	?	-24	-61*	i	37
CCCCc1nnc(NC(=O)Cc2ccc(OC)c(S(=O)(=O)N3CCOCC3)c2)s1	-4	9%	-3	3	i	-1
Cc1nc2cc(-c3ccccc3)sc2c(=O)n1N	-80*	0%	2	1	i	-7
O=C(NCCc1ccc(F)cc1)c1cc(C2CC2)nc2ccccc12	·	·	·	·	·	4
COc1ccc(N2CCN(C(=O)CSc3nnc4c5cc(C)ccc5n(C)c4n3)CC2)cc1	-2	-17%	43*	21	i	-1
OCCC1CN(Cc2cnn(-c3ccccc3Cl)c2)CCN1Cc1ccsc1 (configuration not stated)	2	22%	-17	-68*	i	-11
Cc1ccc(C)c(OCC(=O)Nc2ccc(Br)cc2C(=O)O)c1	·	·	·	·	·	2
